Inconclusive results are not listed. The source made the active and inactive calls. Calls come from the whole dose curve; as a rule, active = well fitted cell-killing curve with a large enough effect; inconclusive = small, poorly fitted or top-dose-only effect, or effect the other way; inactive = flat fitted curve, though single readings scatter.
Tests used:
Assay in all cases: Primary qHTS to identify gynecologic anti-cancer compounds using libraries of approved drugs and bioactive compounds (AID 1345084); note: nearly all actives have a fitted effect of over 55% in size
C33A = details: Gynecologic cancer cell panel viability, ATPlite luminescence, 48 h; series mostly up to 57.5 µM
How it was run: (§1)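 Cytotoxicity screen measuring ATP content by luciferase luminescence. Each compound is applied at five concentrations for 48 h at 37 C with 5% CO2.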

CAOV3 = details: Gynecologic cancer cell panel viability, ATPlite luminescence, 48 h; series mostly up to 57.5 µM
How it was run: as §1

CASKI = details: Gynecologic cancer cell panel viability, ATPlite luminescence, 48 h; series mostly up to 57.5 µM
How it was run: as §1

Es-2 = details: Gynecologic cancer cell panel viability, ATPlite luminescence, 48 h; series mostly up to 57.5 µM
How it was run: as §1

HeLa = details: Gynecologic cancer cell panel viability, ATPlite luminescence, 48 h; series mostly up to 57.5 µM
How it was run: as §1

Hek293T = details: Gynecologic cancer cell panel viability, ATPlite luminescence, 48 h, control line for the selectivity index; series mostly up to 57.5 µM
How it was run: as §1

JEG-3 = details: Gynecologic cancer cell panel viability, ATPlite luminescence, 48 h; series mostly up to 57.5 µM
How it was run: as §1

OV90 = details: Gynecologic cancer cell panel viability, ATPlite luminescence, 48 h; series mostly up to 57.5 µM
How it was run: as §1

PA-1 = details: Gynecologic cancer cell panel viability, ATPlite luminescence, 48 h; series mostly up to 57.5 µM
How it was run: as §1

SKOV3 = details: Gynecologic cancer cell panel viability, ATPlite luminescence, 48 h; series mostly up to 57.5 µM
How it was run: as §1

Tov-21-G = details: Gynecologic cancer cell panel viability, ATPlite luminescence, 48 h; series mostly up to 57.5 µM
How it was run: as §1

Tov112D = details: Gynecologic cancer cell panel viability, ATPlite luminescence, 48 h; series mostly up to 57.5 µM
How it was run: as §1
% is set by controls: 0 for no effect and ±100 for the full control effect.

CC/C=C\CCO[C@@H]1O[C@H](CO[C@@H]2OC[C@H](O)[C@H](O)[C@H]2O)[C@@H](O)[C@H](O)[C@H]1O
inactive: Potency (C33A) | Potency (CAOV3) | Potency (CASKI) | Potency (Es-2) | Potency (HeLa) | Potency (Hek293T) | Potency (JEG-3) | Potency (OV90) | Potency (PA-1) | Potency (SKOV3) | Potency (Tov-21-G) | Potency (Tov112D)

C[C@@H](O)[C@H](NC(=O)c1ccc(C#Cc2ccc(CN3CCOCC3)cc2)cc1)C(=O)NO
inactive: Potency (C33A) | Potency (CAOV3) | Potency (CASKI) | Potency (Es-2) | Potency (HeLa) | Potency (Hek293T) | Potency (JEG-3) | Potency (OV90) | Potency (PA-1) | Potency (SKOV3) | Potency (Tov-21-G) | Potency (Tov112D)

CC1=CC(=O)C(=C(C)C)CC2C1CCC2(C)O (stereo unspecified)
inactive: Potency (C33A) | Potency (CAOV3) | Potency (CASKI) | Potency (Es-2) | Potency (HeLa) | Potency (Hek293T) | Potency (JEG-3) | Potency (OV90) | Potency (PA-1) | Potency (SKOV3) | Potency (Tov-21-G) | Potency (Tov112D)

COc1cc(/C=C/C(=O)OC[C@H]2O[C@@](CO)(O[C@H]3O[C@H](CO)[C@@H](O)[C@H](O)[C@H]3O)[C@@H](OC(=O)/C=C/c3ccc(O)c(OC)c3)[C@@H]2O)ccc1O
inactive: Potency (C33A) | Potency (CAOV3) | Potency (CASKI) | Potency (Es-2) | Potency (HeLa) | Potency (Hek293T) | Potency (JEG-3) | Potency (OV90) | Potency (PA-1) | Potency (SKOV3) | Potency (Tov-21-G) | Potency (Tov112D)

COC(=O)C[C@H]1C(C)(C)[C@H](OC(=O)C(C)C)[C@@]2(O)C(=O)[C@]1(C)C1CC[C@]3(C)C(CC(=O)O[C@H]3c3ccoc3)[C@]13O[C@@H]32 (stereo partly specified)
inactive: Potency (C33A) | Potency (CAOV3) | Potency (CASKI) | Potency (Es-2) | Potency (HeLa) | Potency (Hek293T) | Potency (JEG-3) | Potency (OV90) | Potency (PA-1) | Potency (SKOV3) | Potency (Tov-21-G) | Potency (Tov112D)

COC1CC(O[C@H]2CC[C@@]3(C)C(=CC[C@]4(O)C3[C@H](OC(C)=O)[C@@H](OC(=O)c3ccccc3)[C@]3(C)[C@@H](C(C)=O)CC[C@@]34O)C2)OC(C)C1OC1CC(OC)C(OC2CC(OC)C(OC3OC(C)C(OC4OC(CO)C(O)C(O)C4O)C(OC)C3O)C(C)O2)C(C)O1 (stereo partly specified)
inactive: activity change, negative = cytotoxicity (C33A) -6.27% [at 6.55 µM] | activity change, negative = cytotoxicity (CAOV3) -1.71% [at 6.55 µM] | activity change, negative = cytotoxicity (CASKI) -17.5% [at 6.55 µM] | activity change, negative = cytotoxicity (Es-2) 3.59% [at 6.55 µM] | activity change, negative = cytotoxicity (HeLa) -1.12% [at 6.55 µM] | activity change, negative = cytotoxicity (Hek293T) -1.35% [at 6.55 µM] | activity change, negative = cytotoxicity (JEG-3) -8.02% [at 6.55 µM] | activity change, negative = cytotoxicity (OV90) 7.55% [at 6.55 µM] | activity change, negative = cytotoxicity (PA-1) -5.59% [at 6.55 µM] | activity change, negative = cytotoxicity (SKOV3) 11% [at 6.55 µM] | activity change, negative = cytotoxicity (Tov-21-G) -0.609% [at 6.55 µM] | activity change, negative = cytotoxicity (Tov112D) 2.04% [at 6.55 µM]

COC(=O)CC(O)C1OC(c2ccccc2)C(O)C1O (stereo unspecified)
inactive: Potency (C33A) | Potency (CAOV3) | Potency (CASKI) | Potency (Es-2) | Potency (HeLa) | Potency (Hek293T) | Potency (JEG-3) | Potency (OV90) | Potency (PA-1) | Potency (SKOV3) | Potency (Tov-21-G) | Potency (Tov112D)

CC(C)CC(=O)OC1OC=C(CO[C@@H]2O[C@H](CO)[C@@H](O)[C@H](O)[C@H]2O)C2CC(O)C(O)(CO)C12 (stereo partly specified)
inactive: Potency (C33A) | Potency (CAOV3) | Potency (CASKI) | Potency (Es-2) | Potency (HeLa) | Potency (Hek293T) | Potency (JEG-3) | Potency (OV90) | Potency (PA-1) | Potency (SKOV3) | Potency (Tov-21-G) | Potency (Tov112D)
